From the supplement of paper PMC10338343 come the findings set out here.

± gives the standard deviation. The full ranking holds about 5,500 sequences; the median of “pre-steady-state target cleavage rate” is about 0.1, and the highest 2% start at about 0.64. Only a selection was taken, and the highest values are over-represented in it overall.

The test system of this test is MIWI (PIWIL1) piRISC loaded with piRNA #2 (30 nt). Briefly: pre-steady-state target cleavage rate (min^-1); MIWI and MILI are mouse PIWI proteins and EfPiwi is from a freshwater sponge; tags in brackets are library labels; higher = faster piRNA-guided slicing of the target. The following applies: guide: piRNA #2 5'p-UUAGGUAACCCAGUAGAUCCAGAGGAAUUC; auxiliary factor: 500 nM mouse GTSF1. On the procedure:
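Cleave-'n-Seq: a library of target RNAs (target site embedded in constant flanks, ACAGCATTCCGCGTTAGTGATATCCG... 5' flank; DNA-blocked outside the site) at 0.1 nM was incubated with 1 nM active mouse MILI or MIWI piRISC (synthetic 5'-monophosphorylated piRNA guide) with or without 500 nM mouse GTSF1 at 33 °C for 1 min to 16 h. Uncleaved targets were sequenced and normalised to non-target controls, and the pooled three trials were fitted to a burst-and-steady-state model to give the pre-steady-state cleavage rate (min^-1; k3 is constrained to at most 1e-4). Sequence is the target site only; target names encode pairing extent (gX:gY) and contiguous / 1-mismatch / 2-mismatch / bulge geometry. Fits with R² ≤ 0 are excluded.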
With CUAUUCCUCUUGAUCUACUGGGUUACCUAA, the “pre-steady-state target cleavage rate” value worked out at 0.767 ± 0.04.

GAAUUCCUCUGGAUUUACUGGGUUACCUAA: the “pre-steady-state target cleavage rate” value amounted to 0.425 ± 0.073.

On to CAAUUCCACUCGAUCUACUGGGUUACCUAA, for which the “pre-steady-state target cleavage rate” value is 0.798 ± 0.047.

Consider CUUUUCCUCACGAUCUACUGGGUUACCUAA, for which the “pre-steady-state target cleavage rate” value worked out at 0.635 ± 0.051.

Regarding CUAUUCCUGUGGAUCUACUGGCUUACCUAA, the “pre-steady-state target cleavage rate” value was found to be 0.0662 ± 0.017.

With CUAUUCCACUGGAUCUACUCGGUUACCUAA, the “pre-steady-state target cleavage rate” value was found to be 0.0817 ± 0.018.

As for CAAUUCCUCAGGAUCUACUGGGUAACCUAA, the “pre-steady-state target cleavage rate” value was 0.336 ± 0.056.

With CUAUUCCUCUGGAAGUACUGGGUUACCUAA, the “pre-steady-state target cleavage rate” value worked out at 0.631 ± 0.046.

Consider CAAUUCCUGACGAUCUACUGGGUUACCUAA, for which the “pre-steady-state target cleavage rate” value was found to be 0.212 ± 0.034.

For the sequence CUUAUCCUCUGGAUCUACUGGGUUACGUAA, the “pre-steady-state target cleavage rate” value was 0.684 ± 0.049.

For CAUUUCCACUGGAUCUACUGGGUUACCUAA, the “pre-steady-state target cleavage rate” value is 0.478 ± 0.058.

In the case of GAAUUCCUCUCGAUCUACUGCGUUACCUAA, the “pre-steady-state target cleavage rate” value was found to be 0.691 ± 0.063.

Consider GAAUUCCUCUGGUUCUACUGGGUUACCUUA, for which the “pre-steady-state target cleavage rate” value came to 0.427 ± 0.064.

As to CUUUUCCUCUCGAUGUACUGGGUUACCUAA, the “pre-steady-state target cleavage rate” value was 0.592 ± 0.043.

CUUAAGGUCUGGAUCUACAGGGUUACCUUA: the “pre-steady-state target cleavage rate” value was found to be 0.0564 ± 0.011.

In the case of CUUUUCCUCAGGAUCUACUGGGUUACCUAA, the “pre-steady-state target cleavage rate” value worked out at 0.578 ± 0.054.

For CUAUACCUCUGCAUCUACUGGGUUACCUAA, the “pre-steady-state target cleavage rate” value came to 0.439 ± 0.042.

Regarding CGAUUCCUCUGGAUCUACUGGGUUACCUAA, the “pre-steady-state target cleavage rate” value stood at 0.329 ± 0.048.

Turning to GAAUUCCUGUGGAUCUACUGGGUUACGUAA, the “pre-steady-state target cleavage rate” value was determined as 0.637 ± 0.063.

For the sequence CUAUUCCACUGGAUCUACUGGGUUACCUAA, the “pre-steady-state target cleavage rate” value stood at 0.588 ± 0.061.

For the sequence GAAUUCCUCUGCUUCUACUGGGUUACCUAA, the “pre-steady-state target cleavage rate” value amounted to 0.48 ± 0.04.

For CUUAAGGACAGGUUCUACUGGGUUACCUAA, the “pre-steady-state target cleavage rate” value was 0.0257 ± 0.017.

On to CUAUUCCUCUCGAUCUACUGCGUUACCUAA, for which the “pre-steady-state target cleavage rate” value is 0.948 ± 0.092.

In the case of CUUUUCCUCUGCAUCUACUGGGAUACCUAA, the “pre-steady-state target cleavage rate” value stood at 0.128 ± 0.018.

In the case of CAUUUCCUCUGGAUCUACUGGGUUACGUAA, the “pre-steady-state target cleavage rate” value came out at 0.622 ± 0.062.

For CAAUUCCUCUCGAUCUACUGCGUUACCUAA, the “pre-steady-state target cleavage rate” value was 0.907 ± 0.084.

Turning to CUUAACCUCAGGAUCUAGUGGGUUACCUAA, the “pre-steady-state target cleavage rate” value is 0.128 ± 0.017.

CAAUUCCUCUCCUUCUACUGGGUUACCUAA: the “pre-steady-state target cleavage rate” value is 0.613 ± 0.058.

As to CAAUUCCUCUGGAUCUACUGGGAUACCUUA, the “pre-steady-state target cleavage rate” value came out at 0.219 ± 0.046.

In the case of CUUAAGGAGUGGAUCUACUGGGUUGCCUAA, the “pre-steady-state target cleavage rate” value was determined as 0.0417 ± 0.011.

For CAAUUCCUCUGGAUAUACUGGGUUACCUAA, the “pre-steady-state target cleavage rate” value came to 0.724 ± 0.043.

For CUAUUCCUCUGGAUCUACUGAGUUACCUAA, the “pre-steady-state target cleavage rate” value was 0.823 ± 0.06.

For CAAUUCCUCUGAUCUACUGGGUUACCUAA, the “pre-steady-state target cleavage rate” value amounted to 0.528 ± 0.061.

For CUAUUCCUCUGGAUCUACUGGAGUUACCUAA, the “pre-steady-state target cleavage rate” value was found to be 0.00422 ± 0.0041.

As to GUAUUCCUCUGGAUCUACUGGGUUACGUAA, the “pre-steady-state target cleavage rate” value amounted to 0.377 ± 0.057.

In the case of CUUUACCUCUGGUUCUACUGGGUUACCUAA, the “pre-steady-state target cleavage rate” value came out at 0.514 ± 0.043.

Consider GAAUUCCACUGGAUCUACUGGGUUACGUAA, for which the “pre-steady-state target cleavage rate” value was 0.803 ± 0.043.

On to CAAUACCUCUCGAUCUACUGGGUUACCUAA, for which the “pre-steady-state target cleavage rate” value is 0.625 ± 0.056.

For the sequence CUUAACCUCUGGUUCUACUGGGUUACCUAA, the “pre-steady-state target cleavage rate” value was determined as 0.479 ± 0.042.

As to CAAUUCCUCUCGAUGUACUGGGUUACCUAA, the “pre-steady-state target cleavage rate” value was determined as 0.672 ± 0.056.

With CUAUUCCUCUGGAUCUACUGGGUUAGCCUAA, the “pre-steady-state target cleavage rate” value was found to be 0.51 ± 0.063.

With GAAUUCCUCUGGAUCUACUGGCAUACCUAA, the “pre-steady-state target cleavage rate” value is 0.00471 ± 0.003.

With CUUAUCCACUGCAUCUACUGGGUUACCUAA, the “pre-steady-state target cleavage rate” value turned out to be 0.314 ± 0.018.

As to CUUAAGGACGGGAUCUACUGGGUUACCUAA, the “pre-steady-state target cleavage rate” value stood at 0.0681 ± 0.038.

CAAUUCCUCUGGAACUACUGGGUAACCUAA: the “pre-steady-state target cleavage rate” value was 0.235 ± 0.035.

With GAAUUCCUCUGCAACUACUGGGUUACCUAA, the “pre-steady-state target cleavage rate” value worked out at 0.413 ± 0.048.

As for GAAAUCCUCUGGUUCUACUGGGUUACCUAA, the “pre-steady-state target cleavage rate” value is 0.624 ± 0.05.

For the sequence CUUAACCUCUGGAUGUUCUGGGUUACCUAA, the “pre-steady-state target cleavage rate” value is 0.244 ± 0.019.

As for GAAUUCCACUCGAUCUACUGGGUUACCUAA, the “pre-steady-state target cleavage rate” value turned out to be 0.564 ± 0.056.

Regarding CUUAAGGAGAGGUUCUACUGGGUUUCCUAA, the “pre-steady-state target cleavage rate” value was 0.00421 ± 0.0042.

As to CAAUUCCUCUCCAUCUACUGGGUUACCUAA, the “pre-steady-state target cleavage rate” value was determined as 0.829 ± 0.057.

As for CAAUACGUCUGGAUCUACUGGGUUACCUAA, the “pre-steady-state target cleavage rate” value was 0.494 ± 0.053.

For CUUUUCCUCUUGGAUCUACUGGGUUACCUAA, the “pre-steady-state target cleavage rate” value turned out to be 0.346 ± 0.033.

Consider CUAUUCCUCCUGGAUCUACUGGGUUACCUAA, for which the “pre-steady-state target cleavage rate” value is 0.613 ± 0.06.

With CUUUUCCUCUGGAUCUACUGGGUUACCAUA, the “pre-steady-state target cleavage rate” value stood at 0.437 ± 0.048.

With GAAUUCCUCUGGAUCUACUGUGGUUACCUAA, the “pre-steady-state target cleavage rate” value amounted to 0.00388 ± 0.0038.

CUUUUCCUCUGGAUCAACUGGGUUUCCUAA: the “pre-steady-state target cleavage rate” value was determined as 0.165 ± 0.034.

Take CUAUUCCUCUGGAUUUACUGGGUUACCUAA: the “pre-steady-state target cleavage rate” value was found to be 0.529 ± 0.048.

For the sequence CUAUUCCACUGGAUCUACUGGGUUAGCUAA, the “pre-steady-state target cleavage rate” value was found to be 0.16 ± 0.04.

For the sequence CUUUUCCUCUGCAUCUACUGCGUUACCUAA, the “pre-steady-state target cleavage rate” value was 0.49 ± 0.037.

Turning to CUAUUCCUCUGGAACUACUGGGUUACGUAA, the “pre-steady-state target cleavage rate” value came out at 0.47 ± 0.031.

Regarding GAAUUCCUCUGGAUCUACUGGGUUUCCUAA, the “pre-steady-state target cleavage rate” value came to 0.27 ± 0.047.

For the sequence GAAUACCUCUGGAUCUACUGCGUUACCUAA, the “pre-steady-state target cleavage rate” value stood at 0.456 ± 0.04.

As for CUUAACCUCUGGAUCUACUGAGUUACCUAA, the “pre-steady-state target cleavage rate” value came out at 0.646 ± 0.047.

For the sequence CUUAAGGAGACCUUCUACAGCGUUACCUAA, the “pre-steady-state target cleavage rate” value was 0.00566 ± 0.0029.

As for CAAAUCCUCUGGAUCUACUGGGUUACCUAA, the “pre-steady-state target cleavage rate” value amounted to 0.47 ± 0.069.

On to CUUAAGUUCUGGAUCUACUGGGUUACCUAA, for which the “pre-steady-state target cleavage rate” value amounted to 0.274 ± 0.04.

For GAAUUCCUCUGGAUCUACUGGGAUACCAAA, the “pre-steady-state target cleavage rate” value was 0.192 ± 0.06.

Take CUUAAGGACUGGAUUCUACUGGGUUACCUAA: the “pre-steady-state target cleavage rate” value worked out at 0.0274 ± 0.024.

Take CAAUUCCUCUAGAUCUACUGGGUUACCUAA: the “pre-steady-state target cleavage rate” value turned out to be 0.807 ± 0.047.

CAUAACCUCUGGAUCUACUGGGUUACCUAA: the “pre-steady-state target cleavage rate” value worked out at 0.234 ± 0.033.

As to CUUAAGCUCUGGAUCUACUGGGUUACCUCAA, the “pre-steady-state target cleavage rate” value was found to be 0.0988 ± 0.015.

On to CUAUUCCUCUCCUUCUACUGGGUUACCUAA, for which the “pre-steady-state target cleavage rate” value was found to be 0.569 ± 0.049.

In the case of CUAUUCCUCUGCAUCUACUGCGUUACCUAA, the “pre-steady-state target cleavage rate” value was found to be 0.654 ± 0.047.

On to GAAUUCCUCUGGAUGUACUGGGUUACCUAA, for which the “pre-steady-state target cleavage rate” value amounted to 0.352 ± 0.045.

As to CUAUUCGUCUGGAUCUACUGGGUUACCAAA, the “pre-steady-state target cleavage rate” value is 0.36 ± 0.064.

As to CUUUUCCUCUCGAUCUUCUGGGUUACCUAA, the “pre-steady-state target cleavage rate” value was 0.63 ± 0.051.

On to CUUAAGGUCAGGAUCUACUGGGUAACCUAA, for which the “pre-steady-state target cleavage rate” value amounted to 0.00869 ± 0.0069.

CAAUUCCUCUGGAUACUACUGGGUUACCUAA: the “pre-steady-state target cleavage rate” value came to 0.519 ± 0.068.

In the case of CUUAAGGGCUGGAUCUACUGGGUUACCUAA, the “pre-steady-state target cleavage rate” value came to 0.159 ± 0.037.

CUUAAGGACUGGAUCUACUAGGUUACCUAA: the “pre-steady-state target cleavage rate” value came to 0.0835 ± 0.039.

In the case of CAAUUCCUCUGGAUCUACUGGGUUACAUAA, the “pre-steady-state target cleavage rate” value turned out to be 0.739 ± 0.053.

CUUAAGGAGACCUUCCUACUGGGUUACCUAA: the “pre-steady-state target cleavage rate” value came out at 0.00294 ± 0.0029.

As for CUUAUCCUCUGGAUCUACUGGUUACCUAA, the “pre-steady-state target cleavage rate” value was 0.0947 ± 0.024.

With CUAUUCCUCUGGAUCUACUGCGUUACGUAA, the “pre-steady-state target cleavage rate” value was found to be 0.539 ± 0.08.

CUUAAGGUCUGGAUCUUCUGGGAUACCUAA: the “pre-steady-state target cleavage rate” value came out at 0.0453 ± 0.017.

Regarding GAAUUCCUCUGAGAUCUACUGGGUUACCUAA, the “pre-steady-state target cleavage rate” value worked out at 0.381 ± 0.046.

Take CUAUUCCUCUGGUUCUACUGGGUUUCCUAA: the “pre-steady-state target cleavage rate” value came out at 1.05 ± 0.44.

CUUAAGGACUGGAUCUUCUGGGUUACCUAA: the “pre-steady-state target cleavage rate” value was found to be 0.0593 ± 0.037.

Turning to CUUAACCUCUGGAUCAACUCGGUUACCUAA, the “pre-steady-state target cleavage rate” value came out at 0.0679 ± 0.013.

As to CAUUUCCUCUCGAUCUACUGGGUUACCUAA, the “pre-steady-state target cleavage rate” value is 0.808 ± 0.052.

In the case of CUUAAGCAGAGGAUCUACUGGGUUACCUAA, the “pre-steady-state target cleavage rate” value came to 0.0315 ± 0.0087.

For the sequence CUAUUCCUCUGGAUCUACUGGGUUACGUUA, the “pre-steady-state target cleavage rate” value is 0.401 ± 0.055.
